Counter-ions that a name gives are not always drawn.

In this assay the test system is Vibrio cholerae. Nature of the assay: growth AUC normalised to DMSO control (fraction of control); higher = less growth inhibition, active = hit call of the paper. The following applies: 20 µM. The procedure, abridged:
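Pathogens were passaged twice under anaerobic conditions, then inoculated into pre-reduced mGAM plates at a starting OD578 of 0.01, with compound at 20 μM and 1% DMSO, and sealed with breathable membranes. For Haemophilus parainfluenzae, the medium was supplemented with hemin and NAD. OD578 was read every hour for 24 h in three biological replicates. Growth-curve AUC was calculated by the trapezoidal rule up to the exponential-to-stationary transition and normalised to DMSO controls on the same plate.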
`CN(C)CCOc1ccc(/C(=C(/CCCl)c2ccccc2)c2ccccc2)cc1` [Toremifene]: the “growth AUC normalised to DMSO control” value was 1.05 (inactive).
Consider `O=C1Nc2ccc(Cl)cc2[C@@](C#CC2CC2)(C(F)(F)F)O1` [Efavirenz], for which the “growth AUC normalised to DMSO control” value is 0.999 (inactive).
To `CO[C@@H]1[C@@H](O[C@@H]2O[C@H](C)[C@@H](O[C@H]3C[C@@](C)(O)[C@@H](OC(=O)CC(C)C)[C@H](C)O3)[C@H](N(C)C)[C@H]2O)[C@@H](CC=O)C[C@@H](C)[C@@H](O)/C=C/C=C/C[C@@H](C)OC(=O)C[C@H]1OC(C)=O` [Josamycin] belongs 0.0145 (active); to `O=C(NCCNCC(O)COc1ccc(O)cc1)N1CCOCC1` (configuration not stated) [Xamoterol hemifumarate], 0.98 (inactive); to `CCN(CC)CCCC(C)Nc1c2ccc(Cl)cc2nc2ccc(OC)cc12` (configuration not stated) [Quinacrine dihydrochloride hydrate], 1.04 (inactive).
For `C[C@H]1C[C@H]2[C@@H]3CCC4=CC(=O)C=C[C@]4(C)[C@@]3(F)[C@@H](O)C[C@]2(C)[C@@]1(O)C(=O)CO` [Betamethasone], the “growth AUC normalised to DMSO control” value was 0.979 (inactive).
`CCCCC(CC)CNC(=N)NC(=N)NCCCCCCNC(=N)NC(=N)NCC(CC)CCCC` (configuration not stated) [Alexidine dihydrochloride]: the “growth AUC normalised to DMSO control” value was 0.924 (inactive).
For the molecule `COc1ccc(C(=O)NCc2cccnc2)cc1C(=O)NCc1cccnc1` [Picotamide monohydrate], the “growth AUC normalised to DMSO control” value was 0.992 (inactive).
As to `C[C@@H](c1ncncc1F)[C@](O)(Cn1cncn1)c1ccc(F)cc1F` [Voriconazole], the “growth AUC normalised to DMSO control” value was 0.955 (inactive).
In the case of `NCC[C@H](O)C(=O)N[C@@H]1C[C@H](N)[C@@H](O[C@H]2O[C@H](CN)[C@@H](O)[C@H](O)[C@H]2O)[C@H](O)[C@H]1O[C@H]1O[C@H](CO)[C@@H](O)[C@H](N)[C@H]1O` [Amikacin hydrate], the “growth AUC normalised to DMSO control” value was 1.01 (inactive).
With `CO[C@H]1/C=C/O[C@@]2(C)Oc3c(C)c(O)c4c(O)c(c(/C=N/N5CCN(C)CC5)c(O)c4c3C2=O)NC(=O)/C(C)=C\C=C\[C@H](C)[C@H](O)[C@@H](C)[C@@H](O)[C@@H](C)[C@H](OC(C)=O)[C@@H]1C` [Rifampicin], the “growth AUC normalised to DMSO control” value was 1.01 (inactive).
Take `CC(C)NCC(O)COc1cccc2[nH]ccc12` (configuration not stated) [Pindolol]: the “growth AUC normalised to DMSO control” value is 1.03 (inactive).
Consider `NCCCC[C@H](N[C@@H](CCc1ccccc1)C(=O)O)C(=O)N1CCC[C@H]1C(=O)O` [Lisinopril], for which the “growth AUC normalised to DMSO control” value is 1.04 (inactive).
To `Cc1cccc(Nc2ccccc2C(=O)O)c1C` [Mefenamic acid] belongs 0.926 (inactive); to `CN(C)CCC(c1ccccc1)c1ccccn1` (configuration not stated) [Pheniramine maleate], 0.997 (inactive).
On to `COc1cc(-c2ccc(=O)[nH]n2)ccc1OC(F)F` [Zardaverine], for which the “growth AUC normalised to DMSO control” value was 0.955 (inactive).
In the case of `CCOc1ccc2c(c1)C(C)=CC(C)(C)N2` [Ethoxyquin], the “growth AUC normalised to DMSO control” value is 0.958 (inactive).
On to `CN1CCCCC1CCN1c2ccccc2Sc2ccc([S+](C)[O-])cc21` (configuration not stated) [Mesoridazine besylate], for which the “growth AUC normalised to DMSO control” value is 0.949 (inactive).
On to `CC(C)NCC(O)c1ccc(O)c(O)c1` (single isomer, unassigned; (-)) [(-) Isoproterenol hydrochloride], for which the “growth AUC normalised to DMSO control” value is 1.05 (inactive).
`CO/N=C(\C(=O)N[C@@H]1C(=O)N2C(C(=O)O)=C(C[N+]3(C)CCCC3)CS[C@H]12)c1csc(N)n1` [Cefepime hydrochloride]: the “growth AUC normalised to DMSO control” value was 0.178 (active).
Turning to `N=C(N)N1CCc2ccccc2C1` [Debrisoquin sulfate], the “growth AUC normalised to DMSO control” value was 1.01 (inactive).
For `CC(=O)O[C@]1(C(C)=O)CC[C@H]2[C@@H]3C=C(C)C4=CC(=O)CC[C@]4(C)[C@H]3CC[C@@]21C` [Megestrol acetate], the “growth AUC normalised to DMSO control” value was 1.1 (inactive).
With `N=C(N=C(N)N)N1CCOCC1` [Moroxidine hydrochloride], the “growth AUC normalised to DMSO control” value was 0.991 (inactive).
As for `c1ccc2[nH]c(-c3cscn3)nc2c1` [Tiabendazole], the “growth AUC normalised to DMSO control” value is 0.956 (inactive).
As to `CN(C)[C@@H]1C(=O)C(C(N)=O)=C(O)[C@@]2(O)C(=O)C3=C(O)c4c(O)ccc(Cl)c4[C@@H](O)[C@H]3C[C@@H]12` [Demeclocycline hydrochloride], the “growth AUC normalised to DMSO control” value was 0.056 (active).
With `COc1c2occc2c(OC)c2c(=O)cc(C)oc12` [Khellin], the “growth AUC normalised to DMSO control” value was 0.983 (inactive).
`CN1CCN(C(c2ccccc2)c2ccccc2)CC1` [Cyclizine hydrochloride]: the “growth AUC normalised to DMSO control” value was 0.982 (inactive).

For the origin of these results see the supplement of paper PMC12350171.
